Screens deposited in PubChem by several laboratories.
Furin inh – human furin inhibitors, primary screen, biochemical, fluorescence intensity; 220,000 tested, 0.061% active; inhibition, % at 20 µM or 30 µM; AID 463115, 2010; purified furin, fluorogenic substrate cleavage; in the data active means inhibition above about 25%
EP2 antag – human EP2 receptor antagonists, primary screen, TR-FRET cAMP, C6 glioma cells; C6 glioma cells expressing human EP2; cells stimulated with saturating PGE2; inhibition, % at 25 µM; 260,000 tested, 0.52% active; AID 1422, 2008;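 active means percent inhibition above 40 after rounding to a whole number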;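 further: rat C6 glioma host cells with rolipram phosphodiesterase inhibitor present; the protocol text gives 20 µM as final concentration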
p47phox inh – p47phox/p22phox peptide binding inhibitors, primary screen, biochemical, uHTS, NADPH oxidase regulatory subunit | Neutrophil cytosol factor 1 (Homo sapiens), P14598 | fluorescence polarization, 2 h | inhibition, % at 24.7 µM | 220,000 tested, 0.53% active | AID 1274, 2008;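 active means inhibition above about 30%, limit read from the data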;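 further: 0% = p47phox with labelled peptide and 100% = labelled peptide alone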
HSV augment – enhancers of HSV replication in host cells, fold increase, host cell viability | HSV replication augmentation in cells | maximum fold increase | 220,000 tested, 0.005% active | AID 1956, 2009; in the data active means maximum fold increase above about 1.5; tested in PC3 cells
EP2 modulator – EP2 receptor modulators, cAMP readout, primary screen, cell-based, HTRF cAMP, PGE2 stimulation; Prostaglandin E2 receptor EP2 subtype (Homo sapiens), P43116; EP2-expressing cells, cAMP HTRF FRET, PGE2 co-stimulation; induction, % at 25 µM; 260,000 tested, 0.83% active; AID 940, 2007;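 active means compounds whose cAMP rise, as percent of the full-agonist control response, exceeds 60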;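 further: rat C6 glioma line stably carrying human EP2 under a CMV promoter; the protocol text gives 20 µM as final concentration; 100% = response of wells given 1 µM PGE2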
Wee1 stabilizer – Wee1 degradation inhibitors, primary screen, cell-based, HeLa, Wee1K328M-luciferase, luminescence; reporter increase, % at 5 µM; HeLa Luc-Wee1K328M stability; 100% = proteasome inhibitor MG132 effect; 220,000 tested, 1.2% active;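 active means activation above the mean of all tested compounds plus 3 SD, set per screening run, cut at about 8.8% in these data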;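 further: cells exposed to compound for 20 h before luminescence read; 0% = DMSO alone and 100% = MG132 at 30 µM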
Target sequence (P30291 whole entry K328M): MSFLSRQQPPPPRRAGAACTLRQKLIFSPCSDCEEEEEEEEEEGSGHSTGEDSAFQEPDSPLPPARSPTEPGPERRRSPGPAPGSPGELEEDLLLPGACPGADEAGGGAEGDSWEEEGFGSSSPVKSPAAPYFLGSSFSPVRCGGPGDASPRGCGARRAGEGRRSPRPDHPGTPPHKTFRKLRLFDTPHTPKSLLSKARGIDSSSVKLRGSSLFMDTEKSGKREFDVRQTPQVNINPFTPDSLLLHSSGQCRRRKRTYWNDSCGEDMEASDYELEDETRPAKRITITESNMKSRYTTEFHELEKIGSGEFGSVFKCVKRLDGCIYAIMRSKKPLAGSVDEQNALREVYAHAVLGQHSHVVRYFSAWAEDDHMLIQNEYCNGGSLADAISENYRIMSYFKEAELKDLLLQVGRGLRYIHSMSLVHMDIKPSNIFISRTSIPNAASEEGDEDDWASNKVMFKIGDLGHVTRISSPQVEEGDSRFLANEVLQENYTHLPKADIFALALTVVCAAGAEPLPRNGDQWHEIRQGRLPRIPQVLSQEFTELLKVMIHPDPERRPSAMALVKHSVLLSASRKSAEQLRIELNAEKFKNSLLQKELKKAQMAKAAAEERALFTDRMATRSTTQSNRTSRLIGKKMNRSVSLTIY
An asterisk follows results filed as active; i = inactive; nt = no result given. Compounds with a hit are over-represented: about 2.8% of the library has one in this group of screens.

SMILES | Furin inh | EP2 antag | p47phox inh | HSV augment | EP2 modulator | Wee1 stabilizer
C=CCn1c(-c2ccccc2)ccc(C#N)c1=O | -16 | 4 | -11 | i | 64* | -3
COC(=O)c1c(-c2c(Cl)cccc2Cl)noc1NC(=O)N(C)C | -21 | 20 | -2 | i | -4 | -2
CC[C@H](Cn1nc(-c2ccc(OC)cc2)ccc1=O)NC(=O)c1n[nH]c(=O)c2ccccc12 | nt | nt | nt | nt | -6 | nt
CN1CCN(CCCBr)CC1 | nt | 41* | nt | nt | 28 | nt
OCc1cc(C(O)CNCCCCCCOCCCCc2ccccc2)ccc1O (centres undefined) | nt | 17 | -8 | i | 69* | -4
O=c1oc2ccccc2c(O)c1/C=C1\C=Nc2ccccc21 | -4 | 52* | 46* | i | -55 | -3
Cc1nn(CC(=O)NC2CC2)c(=O)c2cc3sccc3n12 | nt | nt | nt | nt | -44 | nt
O=C(CSc1ncnc2c1oc1ccccc12)N1CCN(c2ccccc2)CC1 | -23 | 7 | nt | i | nt | -1
COc1ccc(C(=O)[C@H]2CCCN(C(=O)c3ccn[nH]3)C2)cc1 | nt | 9 | nt | nt | -54 | nt
Cn1c2c(c(=O)n(C)c1=O)C(c1ccc(C(C)(C)C)cc1)C1=C(N2)c2ccccc2C1=O (centres undefined) | nt | 12 | nt | nt | -73 | nt
CCOc1ccc(C(=O)N(CN2CCCC2=O)c2ccccc2)cc1 | -31 | 9 | 0 | i | 44 | 13*
COc1ccc2cc(OC)c(C(=O)N3CCOCC3)cc2c1 | -34 | 10 | 37* | i | 17 | -2
Cc1[nH]ccc2c1[nH]c1cc(=O)ccc12 | -94 | 13 | 46* | i | -27 | 1
CCOC(=O)c1c(-c2ccc(OCC)cc2)csc1NC(=O)CC | nt | 7 | nt | nt | 67* | nt
COc1ccc(NC(=O)N2CCCC2C(=O)Nc2ccc(Cl)cc2)cc1 (centres undefined) | nt | 12 | nt | nt | -3 | nt
Cc1ccc(CSCC(=O)Nc2ccc3c(c2)OCO3)cc1 | -9 | 8 | 2 | i | -25 | 0
CC(C)c1nc(SCC(=O)c2ccc(F)cc2)c2ccccc2n1 | -18 | 8 | -10 | i | 63* | -4
CCn1cc(CNC(=S)Nc2cccc3ccccc23)cn1 | -23 | 9 | -7 | i | -31 | 9.3*
CCOC(=O)c1cc2c(ccn2C)n1CC(=O)N(C)C1CCCCC1 | nt | 13 | nt | nt | -11 | nt
CCn1c2cc(C)oc2c2cnn(CC(=O)N3CCCCCC3)c(=O)c21 | nt | nt | nt | nt | -43 | nt
Cn1cccc1-c1nc2ccc(NC(=O)c3ccccc3)cc2[nH]1 | 2 | 20 | -14 | i | -31 | 10*
O=C(Nc1ccc(N2CCN(C(=O)c3ccc(Cl)cc3)CC2)cc1)c1ccc([N+](=O)[O-])o1 | -31 | 121* | -10 | i | -50 | 0
CCCn1c(=O)c(C(=O)Nc2ccccc2OC)c(O)c2ccccc21 | nt | 14 | nt | nt | 67* | nt
N#Cc1cc(S(=O)(=O)c2ccc(Cl)cc2)c(N)[nH]c1=O | -4 | 10 | -10 | i | 16 | 11*
Cc1ccsc1CN(CCCN1CCOCC1)Cc1ccccc1Cl | nt | 8 | nt | nt | 14 | nt
SMILES | Furin inh | EP2 antag | p47phox inh | HSV augment | EP2 modulator | Wee1 stabilizer
COc1ccc(CNC(=O)c2csc(Cc3ccc(OC)cc3)n2)cc1 | -6 | 14 | -7 | i | -12 | -1
COC(=O)C1=C(C)NC(=S)NC1/C=C/c1ccccc1 (centres undefined) | 4 | 8 | -1 | i | -23 | 1
CC1(c2ccccc2)CC(C)(C)N2C(=O)Cc3cccc1c32 (centres undefined) | -26 | 5 | 9 | i | 62* | 5
CCN(CC)C(=O)c1sc2[nH]c(=S)n(-c3ccccc3)c(=O)c2c1C | -7 | 10 | -6 | i | 61* | 2
C/C=C/c1ccc(OCCCCOc2ccccc2C(C)=O)c(OC)c1 | -16 | 7 | -7 | i | -14 | 0
CCOC(=O)c1ccccc1NC(=S)N1CCC(C)CC1 | -9 | 3 | -5 | i | -13 | -2
